Laboratory results reported in PubChem BioAssay AID1159580 (chemical genetic matrix, 2015).
Where “and” joins values, the source holds several entries; their conditions need not be identical. Identical values can stand only once. Out of some 5,500 compounds screened, about 2,000 (36%) were called active. About 18% were inconclusive and are not listed. Cut-off read from the data, not from the text of the source: active = normalized growth mostly below about 0.91 (no sharp cut-off); inconclusive = no clear call, values can overlap the other calls; inactive = mostly above about 0.92. The list shows a part of the results.

Assay: chemical genetic growth profiling, strain panel (AID 1159580);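 note: tested at 20 µM; growth read once vehicle control cultures reached saturation at 30 °C; 1 = growth at the plate median or of vehicle wells; lower values mean less growth of the strain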
Conditions: S. cerevisiae deletion strains, growth OD

Measured: normalized growth

C#CCN(C)Cc1ccccc1
inactive: locus YAL013W, strain DEP1, hits give low values 0.994 | locus YAL021C, strain ccr4, hits give low values 1.03 | locus YAL026C, strain drs2, hits give low values 1.02 | locus YAL030W, strain snc1, hits give low values 0.999 | locus YAL040C, strain CLN3, hits give low values 0.998 | locus YBL061C, strain skt5, hits give low values 0.984 | locus YBR009C, strain hhf1, hits give low values 0.982 | locus YBR021W, strain FUR4, hits give low values 1.02 | locus YBR023C, strain chs3, hits give low values 0.997 | locus YBR171W, strain sec66, hits give low values 1.04 | locus YBR229C, strain ROT2, hits give low values 1 | locus YBR231C, strain swc5, hits give low values 1.01 | locus YBR279W, strain paf1, hits give low values 0.977 | locus YCL011C, strain gbp2, hits give low values 1 | locus YCL016C, strain dcc1, hits give low values 0.962 | locus YCL029C, strain bik1, hits give low values 1.02 | locus YCL061C, strain MRC1 (second series), hits give low values 1 | locus YCL069W, strain vba3, hits give low values 1.02 | locus YCR088W, strain abp1, hits give low values 1.04 | locus YDL005C, strain med2, hits give low values 1.02 | locus YDL035C, strain GPR1, hits give low values 0.997 | locus YDL040C, strain nat1, hits give low values 1.02 | locus YDL074C, strain BRE1, hits give low values 0.991 | locus YDL101C, strain DUN1, hits give low values 1.01 | locus YDL134C, strain PPH21, hits give low values 1 | locus YDL185W, strain tfp1, hits give low values 1.01 | locus YDL192W, strain arf1, hits give low values 1.02 | locus YDR001C, strain nth1, hits give low values 1.01 | locus YDR069C, strain doa4, hits give low values 0.955 | locus YDR101C, strain arx1, hits give low values 1.02 | locus YDR137W, strain rgp1, hits give low values 0.98 | locus YDR159W, strain sac3, hits give low values 0.933 | locus YDR162C, strain NBP2, hits give low values 1 | locus YDR195W, strain ref2 0.988 | locus YDR297W, strain sur2, hits give low values 0.998 | locus YDR318W, strain mcm21, hits give low values 1.03 | locus YDR334W, strain swr1, hits give low values 1.02 | locus YDR335W, strain msn5, hits give low values 0.996 | locus YDR363W, strain ESC2, hits give low values 0.949 | locus YDR388W, hits give low values 1.02 | locus YDR392W, strain spt3, hits give low values 0.958 | locus YDR502C, strain sam2, hits give low values 1.01 | locus YEL003W, strain gim4, hits give low values 1.04 | locus YEL037C, strain rad23, hits give low values 1.03 | locus YEL061C, strain CIN8 (second series), hits give low values 1.02 | locus YEL061C, strain CIN8, hits give low values 0.99 | locus YER002W, strain NOP16, hits give low values 1.02 | locus YER015W, strain faa2, hits give low values 1 | locus YER016W, strain bim1, hits give low values 0.979 | locus YER110C, hits give low values 1.01 | locus YER111C, strain swi4, hits give low values 1.01 | locus YER155C, strain BEM2 (second series), hits give low values 1.01 | locus YER155C, strain BEM2, hits give low values 1 | locus YER167W, strain BCK2, hits give low values 1 | locus YFR010W, strain ubp6, hits give low values 1.04 | locus YGL078C, strain dbp3, hits give low values 1.01 | locus YGL086W, strain mad1, hits give low values 0.998 | locus YGL167C, strain pmr1, hits give low values 0.987 | locus YGL173C, strain kem1, hits give low values 1.05 | locus YGL227W, strain vid30, hits give low values 1.01 | locus YGL240W, strain doc1, hits give low values 0.977 | locus YGL248W, strain PDE1, hits give low values 1 | locus YGL253W, strain hxk2, hits give low values 1.02 | locus YGR078C, strain PAC10, hits give low values 0.995 | locus YGR135W, strain pre9, hits give low values 1.02 | locus YGR252W, strain gcn5, hits give low values 0.965 | locus YHR013C, strain ard1, hits give low values 1 | locus YHR027C, strain rpn1, hits give low values 1.02 | locus YHR030C, strain SLT2, hits give low values 0.992 and 0.966 | locus YHR079C, strain IRE1 (second series), hits give low values 1.03 | locus YHR079C, strain IRE1, hits give low values 0.927 | locus YHR094C, strain hxt1, hits give low values 1.02 | locus YHR129C, strain ARP1, hits give low values 0.996 | locus YHR142W, strain chs7, hits give low values 1.06 | locus YHR200W, strain rpn10, hits give low values 1.01 | locus YIL066C, strain RNR3, hits give low values 0.992 | locus YIL073C, strain SPO22, hits give low values 1.06 | locus YIL125W, strain kgd1, hits give low values 1.01 | locus YIR030C, strain dcg1, hits give low values 1.01 | locus YJL092W, strain hpr5, hits give low values 1.02 | locus YJL095W, strain BCK1 (second series), hits give low values 1.01 | locus YJL095W, strain BCK1, hits give low values 0.99 and 0.98 | locus YJL115W, strain asf1, hits give low values 1.01 | locus YJL129C, strain trk1, hits give low values 1.03 | locus YJL134W, strain LCB3, hits give low values 1 | locus YJL154C, strain vps35, hits give low values 1.01 | locus YJL164C, strain tpk1, hits give low values 1.01 | locus YJL166W, strain qcr8, hits give low values 1.03 | locus YJL168C, strain set2, hits give low values 1.01 | locus YJL187C, strain SWE1 (second series), hits give low values 1 | locus YJL187C, strain SWE1, hits give low values 1.01 | locus YJR043C, strain POL32, hits give low values 0.997 | locus YJR066W, strain TOR1, hits give low values 0.936
